Bioassay records from PubChem BioAssay.
hcDAF12 agonist: H. contortus DAF-12 nuclear receptor activators, primary screen, cell-based, luminescence, HEK293, lit1-tk-luc reporter; HEK293 hcDAF-12 lit1-tk-luc reporter; 0% DMSO, 100% Δ7-dafachronic acid; activation, % at 6.8 µM; 1.4% of 370,000 active; AID 652067, 2013;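 active = activation above the mean of all tested compounds plus 3 SD, cut at about 5.5% in these data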
hgDAF-12 ag: H. glycines DAF-12 receptor agonists, primary screen, cell-based, luminescence, HEK293, GAL4 fusion, UAS-luciferase | Nuclear hormone receptor DAF-12 (Heterodera glycines), GAL4 fusion | HEK293 GAL4-hgDAF12 UAS-luciferase reporter, agonist luminescence; normalized to butyrate control | activation, % at 6.8 µM | 1.8% of 370,000 active;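 active = activation above a cutoff set at the mean of all screened compounds plus 3 SD, cut at about 10% in these data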
ssDAF-12 act: S. stercoralis DAF-12 nuclear receptor activators, primary screen, cell-based, luminescence, HEK293, GRIP1 co-expression, lit1-tk-luc; Nuclear hormone receptor DAF-12 (Strongyloides stercoralis); HEK293 ssDAF-12/GRIP1 lit1-tk-luc reporter; % of 3 µM dafachronic acid response; activation, % at 6.8 µM; 1% of 370,000 active; AID 652126, 2013;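 active = activation above the mean over all tested compounds plus 3 SD, cut at about 0.9% in these data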
SMARCA2 activ: SMARCA2 (BRM) function activators, primary screen, cell-based, luminescence, high throughput | MG213 cells, MMTV-luciferase reporter, dexamethasone, overnight | activation, % at 9.1 µM | 1% of 370,000 active | AID 652017, 2013; in the data active = activation above about 7.8%
DAX1 inh-1: DAX1 (NR0B1) inhibitors, primary screen, cell-based, HEK293, Gal4-DAX1, luciferase luminescence. AID 504766, 2011. inhibition, % at 6.75 µM. 0.99% of 340,000 active. Nuclear receptor subfamily 0 group B member 1 (Homo sapiens), P51843. HEK293 Gal4-DAX1 luciferase reporter;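 active = inhibition above the mean over all tested compounds plus 3 SD, cut at about 4.2% in these data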;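 note: inhibition shows as a rise in luminescence from relieved DAX1 repression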
Target sequence (P51843 207-470 limits assumed): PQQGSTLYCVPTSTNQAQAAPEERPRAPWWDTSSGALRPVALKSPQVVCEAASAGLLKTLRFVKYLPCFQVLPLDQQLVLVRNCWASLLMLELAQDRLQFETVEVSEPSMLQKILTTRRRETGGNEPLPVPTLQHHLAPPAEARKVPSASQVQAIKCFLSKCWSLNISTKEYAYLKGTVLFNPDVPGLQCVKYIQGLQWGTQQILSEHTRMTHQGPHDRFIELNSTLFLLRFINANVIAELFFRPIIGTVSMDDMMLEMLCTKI
DAX1 inh-2: DAX1 (NR0B1) inhibitors on StAR promoter, primary screen, cell-based, luminescence, SF-1 (NR5A1), full-length DAX-1 | HEK293T StAR-luciferase reporter, SF-1/DAX-1 repression relief | inhibition, % at 6.8 µM | 1.1% of 370,000 active;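 active = inhibition above the mean over all tested compounds plus 3 SD, cut at about 3.6% in these data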;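 note: higher inhibition means more luminescence from relief of DAX-1 repression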
SMARCA2 act conf: SMARCA2 (BRM) function activators, confirmation, cell-based, luminescence, triplicate; activation, % at 9.1 µM; 30% of 3,500 active; MG213 cells, MMTV-luciferase with dexamethasone, overnight; MG213 cells expressing E1A, Rb sequestered; DMSO wells 0%, reference activator 100%; shares compounds with SMARCA2 activ;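 active = activation above its plate's cutoff, the mean activation of tested wells plus 3 SD, cut at about 7.9% in these data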
VP16 Luc act: GAL4-VP16 luciferase reporter activation, counter-screen for SMARCA2 (BRM) activator project, cell-based, pG5luc, luminescence, high throughput; shares compounds with SMARCA2 activ; HEK293 GAL4-VP16 pG5luc reporter; scaled: DMSO wells 0%, SAHA wells 100%; activation, % at 9.1 µM; 41% of 3,500 active;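 active = activation above the solvent-only control well mean plus 3 SD, averaged across control plates, cut at about 5.2% in these data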
LXRb hcDAF ctr: LXR agonists, Gal4 luciferase reporter, confirmation, counter-screen for hcDAF-12 agonist project, cell-based, luminescence, HEK293, H. contortus campaign; HEK293 Gal4-LXR tk-luc reporter, 24 h; normalized: DMSO 0%, positive control 100%; AID 743027, 2013; shares compounds with hcDAF12 agonist; 3,400 tested, under 10 active; activation, % at 6.8 µM;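 active = mean percent activation of the reporter above a cutoff set as the average over tested compounds plus their standard deviation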
Target sequence (P55055 whole entry, looked up, the tested form may be a part): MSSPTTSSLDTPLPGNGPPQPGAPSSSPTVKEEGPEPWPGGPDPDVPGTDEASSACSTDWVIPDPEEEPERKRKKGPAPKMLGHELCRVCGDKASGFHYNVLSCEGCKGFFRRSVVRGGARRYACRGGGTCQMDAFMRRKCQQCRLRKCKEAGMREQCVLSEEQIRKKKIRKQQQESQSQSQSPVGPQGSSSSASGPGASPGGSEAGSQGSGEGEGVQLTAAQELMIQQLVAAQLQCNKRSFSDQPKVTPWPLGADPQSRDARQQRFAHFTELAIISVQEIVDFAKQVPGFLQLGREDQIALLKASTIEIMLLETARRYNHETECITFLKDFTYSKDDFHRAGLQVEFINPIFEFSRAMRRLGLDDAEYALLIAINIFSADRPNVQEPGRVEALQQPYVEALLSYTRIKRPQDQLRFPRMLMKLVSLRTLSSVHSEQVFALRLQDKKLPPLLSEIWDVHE
hcDAF12 conf: H. contortus DAF-12 receptor agonists, confirmation, cell-based, luminescence, HEK293, lit1-tk-luc, triplicate; shares compounds with hcDAF12 agonist; AID 743032, 2013; HEK293 hcDAF-12 lit1-tk-luc reporter; % of Δ7-dafachronic acid response; 61% of 3,400 active; activation, % at 6.8 µM;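 active = mean activation across triplicate tests above the threshold derived from the earlier primary screen, cut at about 5.5% in these data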
Of the large screens only hits and unclear results are named; the others gave an inactive call (follow-up assays come after a bar, where shown); ! = repeats disagree. A selection: hits, their analogues and other compounds. The true share with any hit is near 4.8%.

Cc1ccccc1NC(=O)/C(C#N)=C/c1ccc[nH]1	hcDAF12 agonist 11, SMARCA2 activ 9.5 | SMARCA2 act conf inactive | VP16 Luc act 5.3 | LXRb hcDAF ctr inactive | hcDAF12 conf 8.5
CN(C(=O)COC(=O)CNC(=O)C1CCCCC1)c1ccccc1	none
Cc1ccc(O)c(N=CC2=C(O)c3ccccc3C2=O)c1	hcDAF12 agonist 6.8, SMARCA2 activ 8.4 | SMARCA2 act conf 19 | VP16 Luc act 14 | LXRb hcDAF ctr inactive | hcDAF12 conf inactive
CCCN1C(=O)C(=O)N(CC(=O)c2cc(C)n(C3CC3)c2C)C1=O	SMARCA2 activ 12, DAX1 inh-2 3.8 | SMARCA2 act conf 11 | VP16 Luc act 8.7
O=C(CN1C2CCC1CC(NC(=O)NC1CCCCC1)C2)NC1CC1 (stereo not given)	none
Clc1ccc2[nH]c3c(NCCN4CCOCC4)ncnc3c2c1	none
COc1ccccc1-c1nnc(-c2ccc(C)cc2)o1	hcDAF12 agonist 8.0, hgDAF-12 ag 11, SMARCA2 activ 13, DAX1 inh-1 8.4 | SMARCA2 act conf inactive | VP16 Luc act 7.1 | LXRb hcDAF ctr inactive | hcDAF12 conf 8.5
C=CCN1C(=O)CSC1=Nc1ccc(NC(C)=O)cc1	none
CN1c2ccsc2/C(=N/Nc2ccc(F)cc2)CS1(=O)=O	hcDAF12 agonist 7.1, ssDAF-12 act 4.7, SMARCA2 activ 9.4, DAX1 inh-1 5.9 | SMARCA2 act conf 8.1 | VP16 Luc act 6.5 | LXRb hcDAF ctr inactive | hcDAF12 conf 9.1
Cn1ccc(C(=O)N/N=C/c2c[nH]c3ccccc23)n1	hcDAF12 agonist 12, ssDAF-12 act 0.9, SMARCA2 activ 16 | SMARCA2 act conf 8.0 | VP16 Luc act inactive | LXRb hcDAF ctr inactive | hcDAF12 conf inactive
CC(C)Cn1c(N2CCN(C(=O)c3cccs3)CC2)nc2ccccc21	none
CN(C)CC(=O)Nc1nc(-c2ccccc2)cs1	none
COc1ccc2nc(N3C(=O)CNC3=S)sc2c1	hcDAF12 agonist 8.4, SMARCA2 activ 8.6 | SMARCA2 act conf 14 | VP16 Luc act 10 | LXRb hcDAF ctr inactive | hcDAF12 conf inactive
Cc1nc2cc(-c3ccc(Cl)cc3)nn2c(NCCN(C)C)c1C	hcDAF12 agonist 12.6, ssDAF-12 act 1.5, SMARCA2 activ 9.9 | SMARCA2 act conf 18.6 | VP16 Luc act 7.9 | LXRb hcDAF ctr inactive | hcDAF12 conf 7.5
CCOC(=O)c1cc2c(=O)n3ccccc3nc2n(Cc2ccco2)c1=NC(=O)c1cccc(OC)c1	none
COc1ccc(C(C#N)N2N=C(c3ccccc3)CC2c2ccccc2)cc1OC (stereo not given)	hcDAF12 agonist 8.7, SMARCA2 activ 13 | SMARCA2 act conf inactive | VP16 Luc act inactive | LXRb hcDAF ctr inactive | hcDAF12 conf inactive
Cc1nc(SCC(=O)c2cccs2)c2oc3ccccc3c2n1	SMARCA2 activ 8.5 | SMARCA2 act conf inactive | VP16 Luc act 11
O=C(Nc1ccc(F)cc1)c1ccc(Cn2cnnn2)cc1	none
CCOC(=O)C1=CC[C@@H](c2ccc([N+](=O)[O-])cc2)N(S(=O)(=O)c2ccc(C)cc2)[C@H]1c1ccccc1	none (no result: DAX1 inh-1)
COc1nn(CC(=O)N2N=C(C(F)F)CC2(O)C(F)F)cc1[N+](=O)[O-] (stereo not given)	none
COc1ccc(NC(=O)/C=C/c2cccc(F)c2)cn1	hgDAF-12 ag 13, SMARCA2 activ 12 | SMARCA2 act conf inactive | VP16 Luc act 10
COc1ccc(C(=O)CN2Cc3ccccc3C2=N)cc1	hcDAF12 agonist 18, hgDAF-12 ag 13, ssDAF-12 act 2.1, SMARCA2 activ 12 | SMARCA2 act conf 8.3 | VP16 Luc act 6.1 | LXRb hcDAF ctr inactive | hcDAF12 conf 9.5
COc1ccc(S(=O)(=O)N2CCOCC2)cc1NC(=O)CCNC(=O)c1ccc(Cl)cc1	SMARCA2 activ 8.1 | SMARCA2 act conf inactive | VP16 Luc act inactive
COc1ccc(-c2nc(N3CCN(C)CC3)sc2-c2ccc(OC)cc2)cc1	none
COc1ccc(N2CCN(C(=O)c3ccc4nc(N5CCCCC5)sc4c3)CC2)cc1	none
Cc1cccc(C)c1NC(=O)CN1CCNCC1	none
Cc1ccc(C(=O)Nc2cccnc2Cl)cc1Cl	hcDAF12 agonist 8.0, SMARCA2 activ 8.3, DAX1 inh-1 6.0 | SMARCA2 act conf 9.1 | VP16 Luc act 7.5 | LXRb hcDAF ctr inactive | hcDAF12 conf inactive
Cc1ccc(N(CC(=O)NC2CCCCC2)C(=O)Cn2nnc(-c3ccc(C)o3)n2)cc1	none
O=C(c1cc2cc(F)ccc2[nH]1)N1CCc2ccccc21	hcDAF12 agonist 16.2, hgDAF-12 ag 13.2, ssDAF-12 act 1.9, SMARCA2 activ 10.4, DAX1 inh-1 5.0 | SMARCA2 act conf inactive | VP16 Luc act 9.3 | LXRb hcDAF ctr inactive | hcDAF12 conf 9.2
O=C(Cn1cc(SCc2cccc(Cl)c2)c2ccccc21)N1CCOCC1	hcDAF12 agonist 7.8, SMARCA2 activ 18 | SMARCA2 act conf inactive | VP16 Luc act 5.4 | LXRb hcDAF ctr inactive | hcDAF12 conf inactive
NS(=O)(=O)c1cc(C(=O)OC2CCOC2=O)ccc1Cl (stereo not given)	none
Cc1cccc(C(=O)OCC(=O)NCC2CCCO2)c1O (stereo not given)	SMARCA2 activ 9.2 | SMARCA2 act conf inactive | VP16 Luc act inactive
O=C(NN=C1CCCC1)c1[nH]c2ccc(Cl)cc2c1-c1ccccc1	none (no result: DAX1 inh-1)
Cc1ccc(C)c(CSC2=NN3CCCC(=O)N=C3S2)c1	SMARCA2 activ 8.5 | SMARCA2 act conf inactive | VP16 Luc act inactive
COc1cccc(NC(=O)NCCCSC2CCCCC2)c1	none
COc1ccc2oc(=O)c(C(=O)Nc3ccccc3-c3ccccc3)cc2c1	none
